Screening data from PubChem BioAssay.
AF4-AF9 inh – blocks AF4 peptide binding to human AF9; P42568; AlphaScreen, biotin-AF4 peptide binding to FLAG-AF9; inhibition, % at 10 µM; 350,000 compounds, 0.47% hits; AID 651704;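 active means every replicate reaching a set inhibition limit, whatever the replicate mean, cut at about 25% in these data; inconclusive means mean inhibition reaches that limit but some replicates miss it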;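 further: 0% = plate neutral control median and 100% = total signal loss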
INS-1E GSIS act – primary screen for activators of insulin secretion dependent on glucose, INS-1E cells, GLuc reporter luminescence; INS-1E GLuc reporter insulin secretion, 2-3 h; activation, % at 16.6 µM; 370,000 compounds, 0.61% hits;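 active means lowest replicate activation of at least 40%, so every replicate reaches that level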;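 further: 0% = median of neutral control wells and 100% = median of IBMX positive control wells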
Env fusion inh – inhibitors of HIV Env-mediated cell fusion; HeLa-JRFL Env/CEM21 cell fusion, luciferase; inhibition, % at 12.3 µM; 360,000 compounds, 1.1% hits;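 active means mean replicate inhibition score of at least 50 and every replicate individually at or above 50; inconclusive means only one of the two criteria met; inactive means mean below 50 and not all replicates reaching 50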;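 further: 0% = plate neutral controls and 100% = maraviroc near 300 nM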
PGC1a acetyl inh – PGC1a acetylation modulation, inhibitor mode. U2OS PGC1a acetylation, AlphaScreen anti-acetyl-lysine; with virally co-expressed GCN5 acetyltransferase. inhibition, % at 15.6 µM. 350,000 compounds, 0.17% hits. AID 651687;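 active means every replicate shows inhibition of at least 40%; inconclusive means mean inhibition at least 40% but some replicate below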;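 further: 0% = neutral control wells and 100% = positive control wells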
NSD2 inh – blocks human histone methyltransferase NSD2; O96028; NSD2 peptide methylation, AlphaScreen, 120 min; inhibition, % at 12.5 µM; 310,000 compounds, 0.54% hits; in the data active means inhibition above about 50%
Target sequence (O96028 whole entry, looked up): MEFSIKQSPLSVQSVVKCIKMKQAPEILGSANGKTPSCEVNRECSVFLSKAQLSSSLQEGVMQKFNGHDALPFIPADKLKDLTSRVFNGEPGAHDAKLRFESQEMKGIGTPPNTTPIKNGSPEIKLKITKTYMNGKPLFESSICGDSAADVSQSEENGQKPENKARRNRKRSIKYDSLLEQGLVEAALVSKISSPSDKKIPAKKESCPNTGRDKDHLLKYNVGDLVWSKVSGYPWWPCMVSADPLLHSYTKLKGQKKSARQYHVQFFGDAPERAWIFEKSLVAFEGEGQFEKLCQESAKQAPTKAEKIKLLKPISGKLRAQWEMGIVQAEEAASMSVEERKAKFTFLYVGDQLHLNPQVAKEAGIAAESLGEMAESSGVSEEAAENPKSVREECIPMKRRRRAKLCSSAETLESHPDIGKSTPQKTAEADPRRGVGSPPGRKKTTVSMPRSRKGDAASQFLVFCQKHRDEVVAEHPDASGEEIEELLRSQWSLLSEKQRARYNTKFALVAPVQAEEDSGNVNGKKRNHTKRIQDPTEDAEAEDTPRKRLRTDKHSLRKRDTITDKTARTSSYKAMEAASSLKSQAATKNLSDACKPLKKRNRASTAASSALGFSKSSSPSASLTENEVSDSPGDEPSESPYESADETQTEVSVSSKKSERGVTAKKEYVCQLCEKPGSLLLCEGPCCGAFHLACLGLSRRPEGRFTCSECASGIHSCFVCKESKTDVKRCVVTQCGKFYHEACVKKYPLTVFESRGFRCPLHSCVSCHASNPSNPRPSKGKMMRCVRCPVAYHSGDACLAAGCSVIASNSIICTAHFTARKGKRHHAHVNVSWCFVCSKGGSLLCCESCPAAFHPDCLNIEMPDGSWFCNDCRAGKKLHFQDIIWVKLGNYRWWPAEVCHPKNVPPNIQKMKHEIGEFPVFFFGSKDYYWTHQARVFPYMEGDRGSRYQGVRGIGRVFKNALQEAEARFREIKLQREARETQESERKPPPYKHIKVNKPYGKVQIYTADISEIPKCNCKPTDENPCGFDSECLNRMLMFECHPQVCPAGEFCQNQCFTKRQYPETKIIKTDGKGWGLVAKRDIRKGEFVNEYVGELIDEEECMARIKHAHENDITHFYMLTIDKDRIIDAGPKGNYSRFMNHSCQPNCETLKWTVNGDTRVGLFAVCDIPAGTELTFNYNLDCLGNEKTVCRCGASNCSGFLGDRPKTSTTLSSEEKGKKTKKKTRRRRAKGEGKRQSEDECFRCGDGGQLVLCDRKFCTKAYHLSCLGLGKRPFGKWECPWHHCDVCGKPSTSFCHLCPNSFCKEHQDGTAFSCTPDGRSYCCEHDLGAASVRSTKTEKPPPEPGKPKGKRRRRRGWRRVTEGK
The depositor's hits bear a star; ? = inconclusive; / = not tested or not shown; [ ] = remark or other dose. Sampled rows, rich in hits. Any-hit rate of the full collection: about 2.1%.

SMILES	AF4-AF9 inh	INS-1E GSIS act	Env fusion inh	PGC1a acetyl inh	NSD2 inh
COc1ccc(-c2ccc(C(=O)NCc3ccc(N4CCN(C)CC4)cc3)c3occc23)c(C)c1	36.9*	/	-23.9	-24.3	2.7
COc1ccc(-c2cn[nH]c2-c2ccc(OCc3ccc([N+](=O)[O-])cc3)cc2O)cc1OC	-0.8	2.9	-1.0	8.9	1.5
COc1ccccc1S(=O)(=O)N[C@H]1CC[C@H](CC(=O)N2CCN(C)CC2)O[C@H]1CO	-0.6	27.0	62.0*[16.7 µM]	12.5	/
N#C[C@H]1[C@@H](c2ccccc2C2=CCCC2)[C@@H](CO)N1C(=O)C1CCOCC1	-7.6	-9.5	/	1.7	/
C[C@H](CO)N1C[C@H](C)[C@@H](CN(C)Cc2ccc(Cl)c(Cl)c2)Oc2ccc(N(C)C)cc2C1=O	20.0	-32.3	58.5*[16.7 µM]	3.9	/
COc1ccc(C(C(=O)NC(C)(C)C)N(C[C@H]2CC[C@@H]([C@@H]3CC[C@H](CO)O3)O2)C(=O)c2ccccc2)cc1 (stereo not given in full)	2.5	3.4	62.3*	/	/
CN(C)C(=O)C[C@@H]1C[C@@H]2c3cc(NC(=O)NC4CCCCC4)ccc3O[C@@H]2[C@@H](CO)O1	-1.6	2.5	22.9[16.7 µM]	0.2	/
C[C@H](CO)N1C[C@H](C)[C@@H](CN(C)C(=O)Cc2ccccc2)Oc2ncc(-c3cncnc3)cc2C1=O	-1.8	17.0	8.8[16.7 µM]	5.9	/
COC(=O)C1=C(C)N(Cc2cccc(C(F)(F)F)c2)C(=NCc2ccc(C(F)(F)F)cc2)NC1c1ccc(F)cc1 (stereo not given)	/	875.3*	35.2	/	/
COC(=O)c1cc2c(c3c4cc(OC)ccc4n(S(=O)(=O)c4ccc(OC)cc4)c13)C(=O)N(C)C2	-4.0	-32.2	-11.9	/	/
Oc1ccc(N=Nc2ccc3ccccc3c2)cc1	25.8*	-10.3	-135.3	/	4.1
O=C(Nc1ccc(S(=O)(=O)NCc2cccnc2)cc1)c1ccco1	/	/	65.4*	0.0	-3.9
Cc1cc(C2=NNC(=NC3CC3)SC2)c(C)n1-c1c(C)n(C)n(-c2ccccc2)c1=O	/	20.5	-4.6	/	3.9
CCCCC(=O)N(C)c1c(CC)nc2c(OCc3ccc(C(F)(F)F)cc3)cccn12	-0.2	52.8*	-12.7	-17.9	0.4
C=CC#CC[N+]1(CC#Cc2ccccc2)CCOCC1	97.2*	40.8	-36.0	-4.3	/
CCCOc1ccc(N2C(=O)CC(N(CCOC34CC5CC(CC(C5)C3)C4)C(C)=O)C2=O)cc1 (stereo not given)	2.7	-26.4	57.1*	3.1	9.0
FC(F)(F)c1cc(C(F)(F)F)c2ccc(N3CCN(c4ccc(Cl)cc4)CC3)nc2n1	/	/	-36.6	19.0	-2.2
CC(C)OP(=O)(OC(C)C)C(Nc1ccc([N+](=O)[O-])cc1)c1cccc([N+](=O)[O-])c1 (stereo not given)	4.2	-33.1	3.9	/	3.2
C=CCN([C@@H](CC(C)C)C(=O)OC)S(=O)(=O)N(CC=C)[C@@H](CC(C)C)C(=O)OC	-9.2	-7.4	80.7*	/	/
COc1ccc2c3c([nH]c2c1)[C@H](CO)N(Cc1ccccc1)CC31CCN(CC2CC2)CC1	26.1*	13.9	/	29.4	/
C#CCOCCOCCOCCNc1nc(N2CCOCC2)nc(N2CCN(C(=O)[C@H](CCCCN)n3cc(CCCC)nn3)CC2)n1	9.1	-11.8	5.8	/	/
CCOC(=O)c1ccc(NC(=O)c2nc[nH]c2C(=O)NCCNC(=O)c2[nH]cnc2C(=O)Nc2ccc(C(=O)OCC)cc2)cc1	-12.1	14.4	81.9*	-1.0	/
CCN(CC)C(=O)CSc1n[nH]c(=O)n1CCc1ccccc1	-0.5	1.1	-7.0	-0.9	-8.0
O=C(Nc1cccc(OC(F)(F)F)c1)C1Cc2c(-c3ccccc3Oc3ccccc3)ccnc2O1 (stereo not given)	3.2	/	59.2*	/	-1.0
O=C(CN(Cc1ccccc1)S(=O)(=O)c1ccc(F)cc1)NCCC1=CCCCC1	/	/	109.3*	/	-3.6
SMILES	AF4-AF9 inh	INS-1E GSIS act	Env fusion inh	PGC1a acetyl inh	NSD2 inh
CC(NC(=O)c1cc2ccccn2n1)c1ccccc1 (stereo not given)	/	/	/	/	4.5
Cc1cc(C2=NNC(=NCCc3ccccc3)SC2)c(C)n1-c1c(C)n(C)n(-c2ccccc2)c1=O	-5.3	19.8	-11.0	62.9*	4.9
COc1ccc2c3c([nH]c2c1)[C@H](CO)N(C(=O)NC(C)C)CC31CN(Cc2ccc(F)cc2)C1	31.3*	0.4	/	-3.3	/
O=C(c1cc(COc2cccc(C(F)(F)F)c2)on1)N1CCC(c2ccncc2)CC1	0.4	-49.0	71.8*	/	-0.4
COc1ccc(NS(=O)(=O)c2cccc(C(=O)NNC(=O)c3ccc(C)o3)c2)cc1	-0.3	-8.3	/	/	-1.7
COc1ccc2c3c([nH]c2c1)[C@H](CO)N(C(=O)Nc1cccc(F)c1)CC31CCN(CC2CC2)CC1	11.8	-3.5	/	-6.9	/
COc1cc(CC(=O)O)c([N+](=O)[O-])cc1OC	7.8	-10.0	5.5	1.4	-2.0
O=C(O)c1ccc2c(c1)C1C=CCC1C(c1ccncc1)N2 (stereo not given)	-1.5	16.4	-1.5	-7.0	20.2
CC(=O)c1cc(C#N)c(SCCC(C)C)nc1C	-0.9	4.2	/	3.6	-0.3
CC(=O)c1cc2c(cc1C)CCCC2(C)C	1.0	43.2*	16.2	10.1	-1.0
